High-throughput results as filed in PubChem.
SARS PLP yeast: blocks SARS-CoV papain-like protease in a yeast assay. Potency, µM (series often up to 32.9 µM), for the others: at the top dose activity, positive = growth rescue, most hits filed as activators. S. cerevisiae expressing SARS-CoV PLpro, growth rescue. 0.19% of 330,000 active. AID 485353; calls by dose curve; note: potency is the fitted concentration of half-maximal effect; 0% is about no effect; nearly all actives have a fitted effect of over 55% in size
Sm TGR block: blocks Schistosoma mansoni thioredoxin glutathione reductase | Q962Y6 | purified TGR, DTNB reduction, TNB absorbance 405 nm | Potency, µM (titrated, usually from 114 µM), without a hit: at the top dose activity change, negative = inhibition, most hits filed as inhibitors | 3% of 360,000 active; note: potency is the fitted concentration of half-maximal effect; % is set by controls: 0 for no effect and ±100 for the full control effect; nearly all actives have a fitted effect of over 60% in size
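TGR 20 nM + NADPH 100 uM (dispensed conc.), cpd preinc 15 min RT; start with NADPH (500 uM addition) then DTNB (15 mM addition). Kinetic TNB absorbance, 405 nm filter. Four-parameter Hill fit across titration.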
RE007 growth inh: less growth of the S. pombe RE007 Vpr strain. 0.21% of 360,000 active. Potency, µM (doses to about 92.2 µM), without a hit: top-dose activity change, negative = less growth, usual class: inhibitors. AID 651644. S. pombe RE007 Vpr strain, BacTiter-Glo ATP luminescence, 24 h; active = well fitted falling curve with a large enough effect; inconclusive = small, poorly fitted or top-dose-only effect; inactive = no such curve, though single readings can be large or run the other way; note: potency is the fitted concentration of half-maximal effect; % is set by controls: 0 for no effect and ±100 for the full control effect; nearly all actives have a fitted effect of over 50% in size
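Fission yeast strain RE007, carrying one chromosomally integrated HIV-1 vpr copy, was seeded at OD 0.01 in PMG+AL medium with 23 nL pinned compound. After 24 h at 30 °C and 99% humidity, viability was read by BacTiter-Glo luminescence.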
NS1 inh: blocks influenza NS1 protein function | 0.4% of 270,000 active | Potency, µM (series often up to 46.1 µM), for inactives: at the top dose activity, positive = more growth; calls by dose curve; note: potency is the fitted concentration of half-maximal effect; actives are rising curves; nearly all actives have a fitted effect of over 50% in size
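In this qHTS, NS1 from influenza A is expressed in budding yeast, where it slows growth. Cells are switched from glucose to 2% galactose medium (pH 6.0, -URA), treated with compound, and growth recovery is read at OD600.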
Tb PYK inh: T. brucei pyruvate kinase inhibition. Q57TT1. TbPYK enzyme, Kinase-Glo Plus ATP luminescence, 45 min. Potency, µM (series often up to 76.8 µM), for the others: top-dose activity, negative = inhibition, most hits filed as inhibitors. 0.12% of 410,000 active. AID 624173; note: potency is the fitted concentration of half-maximal effect; % is set by controls: 0 for no effect and ±100 for the full control effect; nearly all actives have a fitted effect of over 50% in size
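Assay buffer: 50 mM TEA pH 7.2, 100 mM KCl, 10 mM MgCl2, 0.05% BSA, 0.01% Tween-20. Pyruvate kinase from T. brucei plus substrate met compound, then ADP (130 uM final). Luminescence was read post 45 min RT.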
LmPK inh: inhibitors of Leishmania mexicana pyruvate kinase; Q27686; purified LmPK, Kinase-Glo ATP luminescence, 1 h; Potency, µM (series often up to 57.5 µM), inactives show at the highest dose activity change, negative = inhibition, hits mostly inhibitors; 0.37% of 290,000 active; note: potency is the fitted concentration of half-maximal effect; % is set by controls: 0 for no effect and ±100 for the full control effect
Target sequence (Q27686 whole entry, looked up): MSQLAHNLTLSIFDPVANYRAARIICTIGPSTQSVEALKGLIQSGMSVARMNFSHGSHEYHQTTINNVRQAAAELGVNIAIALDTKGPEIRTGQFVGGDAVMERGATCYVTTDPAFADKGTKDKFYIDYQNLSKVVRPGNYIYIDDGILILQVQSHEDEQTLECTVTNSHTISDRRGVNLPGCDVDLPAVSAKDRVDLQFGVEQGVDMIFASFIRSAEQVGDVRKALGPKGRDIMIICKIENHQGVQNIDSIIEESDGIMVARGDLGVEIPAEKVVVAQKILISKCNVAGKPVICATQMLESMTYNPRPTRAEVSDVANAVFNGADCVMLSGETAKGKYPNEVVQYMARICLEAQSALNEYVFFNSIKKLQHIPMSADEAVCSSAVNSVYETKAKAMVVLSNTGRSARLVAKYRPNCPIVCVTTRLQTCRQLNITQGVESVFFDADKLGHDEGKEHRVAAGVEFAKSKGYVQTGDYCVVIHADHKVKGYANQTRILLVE
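ATP generated from ADP (0.1 mM) and PEP (0.5 mM) by 0.1 nM LmPK over 1 h at room temperature (pH 7.2 imidazole buffer) was detected by coupled luciferase luminescence. Values were normalized to uninhibited and no-enzyme wells.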
NS1 inh valid: influenza NS1 function inhibition validation. shares compounds with NS1 inh. influenza NS1 function cell assay, 15-point titration. activity change, negative = inhibition, % at 32.9 µM. 1,400 tested, under 10 active. AID 492980; calls by dose curve; note: 0% is about no effect
PR8 titer: influenza virus titer reduction, NS1 project; shares compounds with NS1 inh; MDCK infected influenza A/PR/8/34, virus titer TCID50; stronger effect = lower value; virus titer (log TCID50), log10 TCID50 at 5 µM; 30% of 95 active; call rule not given here
Starred values were filed as active, the others as inactive; ? = inconclusive; · = no result given; [ ] = dose if it differs, or a comment. The list is not random: actives were taken first. Their share in the collection is about 3.3%. Unless noted, calls come from the whole dose curve; as a rule, active = well fitted curve in the direction sought with a large enough effect; inconclusive = small, poorly fitted or top-dose-only effect, or another doubt; inactive = no such curve, though single readings can be large; an effect the other way counts as inactive or inconclusive.

SMILES | SARS PLP yeast | Sm TGR block | RE007 growth inh | NS1 inh | Tb PYK inh | LmPK inh | NS1 inh valid | others
COc1ccccc1NC(=O)CSc1nc2ccccc2c2nc(-c3ccccc3)nn12 | · | 7% | · | · | -2% | · | ·
CCOC(=O)C(CC)Sc1ncnc2c1c(-c1ccccc1)cn2-c1ccc(OC)cc1 (configuration not stated) | · | 5% | · | · | -4% | · | ·
CCC1Oc2ccc(C)cc2N(CC(=O)NCCCN2CCCCC2C)C1=O (configuration not stated) | 2% | -3% | -3% | ? | 0% | 7% | -19
CCC(=O)/C=C1/Sc2ccccc2N1CC | -28% | -23% | -24% | -6% | ? | 2% | ·
c1ccc(Nc2ccccn2)nc1 | 4% | -4% | 3% | -3% | 6% | 2% | ·
Cc1ccc2c(C)nc(Nc3nc(CSc4nnnn4-c4ccccc4)cc(=O)[nH]3)nc2c1 | 2% | 5% | 1% | 14µM* | 4% | 1% | -25
CC(C)C[C@@H](NC(=O)[C@@H](COC(C)(C)C)NC(=O)[C@H](Cc1ccc(O)cc1)NC(=O)[C@@H](CO)NC(=O)[C@@H](Cc1c[nH]c2ccccc12)NC(=O)[C@@H](Cc1cnc[nH]1)NC(=O)[C@@H]1CCC(=O)N1)C(=O)N[C@H](CCCN=C(N)N)C(=O)N1CCC[C@H]1C(=O)NNC(N)=O | · | · | · | · | -9% | · | ·
COC(=O)CCCNC(=O)CN1CC(c2ccccc2)CC1=O (configuration not stated) | 2% | 6% | 20% | ? | 0% | 1% | 5
c1cncc(-c2nc3ccccc3[nH]2)c1 | -1% | 6% | 4% | 0% | 5% | -9% | ·
O=Cc1ccc(-c2ccccc2OC(F)(F)F)o1 | -1% | -22% | -17% | 9% | 0% | 2% | ·
Cc1ccc(NC(=O)NNC(=O)Cn2nc(-c3ccccc3)c(-c3ccccc3)c(C#N)c2=O)cc1 | -1% | 20% | 11% | ? | -2% | 1% | -37
CC(=O)c1c(COC(=O)c2cccnc2)nc2ccccc2[n+]1[O-] | 2% | 9%[11.4 µM] | 5% | 5µM* | -17% | 8% | 18
Fc1ccc2c(c1)nnn2C1CCN(Cc2nnnn2CCc2ccccc2)CC1 | 1% | -7% | 2% | -2% | -2% | 0% | ·
CCOc1ccc(NC(=O)CCS(=O)(=O)c2ccc3c(c2)CCCN3C(C)=O)cc1 | 15% | ? | -6% | 11µM* | -3% | 2% | 11
Cc1ccc(S(=O)(=O)N2CCC(=O)N(C(COCc3ccc(Cl)cc3Cl)Cc3ccccc3)CC2)cc1 (configuration not stated) | 1% | 4% | 5% | ? | 2% | 6% | -4 | PR8 titer=7.5*
O=C(Nc1nnc(SCc2ccc(F)cc2)s1)C1Cc2ccccc2CN1C(=O)c1ccco1 (configuration not stated) | -1% | -34% | 7% | 7.9µM* | -11% | 0% | 6
NCCSCCC(=O)O | · | · | · | -6% | · | · | ·
COc1ccc(C2CC(=O)Nc3c2c(C)nn3-c2nncc(-c3ccc(C)cc3)n2)c(OC)c1OC (configuration not stated) | · | -6% | · | · | -12% | · | ·
CC1=NN=C(c2ccc(N)cc2)c2cc3c(cc2C1)OCO3 | · | -20% | -1% | 35µM* | 0% | · | 11
Cc1cccc(-c2nc3c4ccccc4nc(N4CCN(c5ccccc5F)CC4)n3n2)c1 | · | -1% | · | · | 6% | · | ·
CCCCn1c(=O)c(CCC(=O)O)nc2ccccc21 | 1% | -30% | 13% | · | 0% | 1% | ·
O=C(NCc1ccc(F)cc1)N1CCc2ccccc2C1 | -4% | 9% | 29% | -8% | 1% | -6% | ·
Fc1ccc(Cn2nnnc2CN2CCC(n3nnc4cc(C(F)(F)F)ccc43)CC2)cc1 | 1% | 1% | -1% | 5µM* | -2% | 0% | ?
O=C(Nc1ccc2c(c1)Cc1ccccc1-2)[C@@H]1[C@H](C(=O)O)[C@]2(Cl)C(Cl)=C(Cl)[C@@]1(Cl)C2(Cl)Cl | · | · | · | 9% | · | · | ·
CCOc1ccc(NC(=O)c2ccco2)cc1 | -14% | -9% | -10% | -1% | 6% | -29% | ·
SMILES | SARS PLP yeast | Sm TGR block | RE007 growth inh | NS1 inh | Tb PYK inh | LmPK inh | NS1 inh valid | others
O=C(C[n+]1cccc(C(=O)Nc2ccccc2)c1)c1ccc([N+](=O)[O-])cc1 | 4% | -27% | -11% | 2.5µM* | -4% | -4% | 28 | PR8 titer=7.7
CC1(C)Cc2c(sc3ncnc(NNC(=S)NCc4ccccc4)c23)CO1 | 1% | 3% | 2% | 11µM* | 0% | 4% | -8
CCOC(=O)C1=C(C)N=C2SC(C)C(=O)N2C1c1ccc(C(=O)OC)cc1 (configuration not stated) | 0% | -27% | 0% | 7.9µM* | 2% | 8% | -1
CCC(CC)c1nnc(NC(=O)c2cccc(S(=O)(=O)N3CCc4ccccc43)c2)s1 | 1% | -15% | -11% | 8.9µM* | 2% | 0% | 0
S=C(Nc1ccccc1)Nc1nc2ccccc2n1CCOc1ccc(Br)cc1 | ? | 1% | 4% | 25% | -5% | -1% | ·
CC(=O)c1ccc(NS(=O)(=O)c2cccc(C(=O)Nc3ccccc3C(=O)O)c2)cc1 | 6% | ? | 4% | 13µM* | -14% | -6% | 31
COC(=O)c1cc(NC(=O)c2cc(C(C)(C)C)nn2Cc2ccc(F)cc2)ccc1N1CCOCC1 | -3% | 4% | 15% | ? | 7% | 6% | -5
CN(CC(=O)Nc1cccc2ccccc12)C(=O)c1cccc(S(=O)(=O)N(C)C)c1 | 2% | 5% | -4% | ? | 2% | 1% | -6
CCCOc1ccc(-c2nc(-c3ccc(N)cc3)cs2)cc1 | 0% | -6% | · | 13µM* | · | 1% | 4
COc1cccc(CNC(=O)CCl)c1 | 25% | ? | -9% | 0% | 3% | 2% | ·
Cc1ccc(S(=O)(=O)Nc2ccc3nc(-c4cccn4C)[nH]c3c2)cc1 | -5% | 0% | -7% | 1.6µM* | 0% | 2% | -34 | PR8 titer=8.5
COc1ccc2c(c1)C(c1ccccc1)=NNC(c1ccco1)=N2 | -8% | -5% | -25% | ? | -13% | -3% | -15
Cc1ccccc1C(=O)Nc1cccc(C(=O)Nc2ccccc2C(=O)O)c1 | -4% | -17% | 0% | 11µM* | 7% | -5% | 14
CC(C)(C)c1nnc(N/N=C/c2ccccc2)n(N)c1=O | -19% | 8% | · | ? | -6% | 2% | ?
